Consider 7 compounds from PubChem BioAssay (Tox21).

Structures are written as SMILES. Results filed as inconclusive are left out. Active and inactive are the calls of the source. Unless noted, calls come from the whole dose curve; as a rule, active = well fitted curve in the direction sought with a large enough effect in the repeat runs; inconclusive = weak or mixed curves; inactive = no such curve, though single readings can be large; an effect the other way counts as inactive or inconclusive.

The nature of assay [1]: qHTS assay to identify small molecule antagonists of the androgen receptor (AR) signaling pathway using the MDA cell line in the presence of 0.5 nM R1881 - cell viability counter screen (AID 1259242). Note: nearly all actives have a fitted effect of over 45% in size. Particulars: MDA-kb2 viability, CellTiter-Fluor protease fluorescence, 16 h; series mostly up to 92.4 µM. The method in brief:
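qHTS format. MDA-kb2 (MMTV-luc, AR/GR responsive) + cpd + 0.5 nM R1881 final, 16 hr 37C/0% CO2 → CellTiter-Fluor 30 min → fluorescence intensity.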
(In general: Quantitative high-throughput screening tests each substance at several concentrations.)

The target in assay [2] is Estrogen receptor (Homo sapiens) (UniProt P03372). Kind of assay: qHTS assay to identify small molecule antagonists of the estrogen receptor alpha (ER-alpha) signaling pathway using the BG1 cell line in the presence of 0.1 nM 17-beta-estradiol (AID 1259244). Note: nearly all actives have a fitted effect of over 50% in size. Particulars: VM7Luc4E2 (BG1) ERE-luciferase, antagonist mode, 0.1 nM E2, 22 h; series mostly up to 92.4 µM. The procedure, abridged:
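Reporter is a stably transfected luciferase under four estrogen responsive elements in VM7Luc4E2 cells expressing native full-length ER-alpha; inhibition of 0.1 nM (final) 17beta-estradiol-driven signal over 22 h is read by luminescence.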

Assay [3] is described as follows: qHTS assay to identify small molecule HDAC inhibitors (AID 1259364).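 Note: wild-type HCT-116 cells with endogenous class I/II HDAC activity; top concentration of the series differs between compounds; nearly all actives have a fitted effect of over 45% in size.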 Particulars: HCT-116 HDAC-Glo I/II luminescence, 2 h; series mostly up to 92.4 µM. The procedure, abridged:
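Quantitative high-throughput format: overnight-seeded HCT-116 cells got compounds for 2 hr at 37C; HDAC-Glo I/II reagent added, 30 min RT, luminescence measured.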

Assay [4] can be described thus: qHTS assay to identify small molecule HDAC inhibitors - cell viability counter screen (AID 1259365). Note: nearly all actives have a fitted effect of over 50% in size. Particulars: HCT-116 viability, CellTiter-Glo ATP luminescence, 2 h; series mostly up to 92.4 µM. The method in brief: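 To flag cytotoxic hits, 1,500 wild-type HCT-116 cells per well, plated the day before, receive test compounds for 2hr at 37 C before CellTiter-Glo reagent and a luminescence read.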

Assay [5] can be described thus: qHTS assay to identify small molecule agonists of the sonic hedgehog signaling (Shh) pathway - cell viability counter screen (AID 1259366). Note: nearly all actives have a fitted effect of over 50% in size. Particulars: NIH/3T3 Gli1-Luc viability, CellTiter-Fluor, 24 h; series mostly up to 92.4 µM. The method in brief: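 Fluorescence from CellTiter-Fluor reports live cells in this counter screen. NIH/3T3-derived Gli1-Luc reporter cells receive test compounds for 24hr at 37C; reagent goes in at 23hr.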

Assay [6] in a line: qHTS assay to identify small molecule antagonists of the sonic hedgehog signaling (Shh) pathway - cell viability counter screen (AID 1259367). Note: nearly all actives have a fitted effect of over 55% in size. Particulars: NIH/3T3 Gli1-Luc viability, CellTiter-Fluor, 24 h; series mostly up to 92.4 µM. The procedure, abridged:
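Conditioned medium drove Shh signaling in 3T3 Gli1-Luc cells exposed to compounds at 37C and 5% CO2. Viability was determined from CellTiter-Fluor fluorescence, with reagent incubated 1 hr after 23 hr of treatment.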

Assay [7] is described as follows: qHTS assay to identify small molecule agonists of the sonic hedgehog signaling (Shh) pathway (AID 1259368; calls by dose curve;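 note: NIH/3T3-derived 3T3Gli1-Luc cells carrying a stable Gli1-driven firefly luciferase reporter; nearly all actives have a fitted effect of over 15% in size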). Particulars: NIH/3T3 Gli1-Luc reporter, luciferase, 24 h, active compounds read high; series mostly up to 92.4 µM. The method in brief:
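Quantitative high-throughput format using a Gli1-driven firefly luciferase reporter line derived from NIH/3T3 cells. After a 24 hr compound treatment at 37 C and 5% CO2, luminescence reported Gli1 response element activity.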

Assay [8] is described as follows: qHTS assay to identify small molecule antagonists of the sonic hedgehog signaling (Shh) pathway (AID 1259369; calls by dose curve; note: nearly all actives have a fitted effect of over 45% in size; note: potency is the fitted concentration of half-maximal effect). Particulars: NIH/3T3 Gli1-Luc reporter, Shh antagonist, luminescence 24 h; series mostly up to 92.4 µM. The procedure, abridged:
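Stable Gli1-Luc reporter NIH/3T3 clone; quantitative HTS in stimulated mode with conditioned medium. Luminescence measured after 24hr compound treatment at 37 C.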

In assay [9] the target is Estrogen receptor beta (Homo sapiens) (UniProt Q92731). Description: qHTS assay to identify small molecule antagonists of the estrogen receptor beta (ER-beta) signaling pathway (AID 1259378; active = well fitted inhibition curve with a large enough effect in the signal ratio in the repeat runs, not every such curve was filed as active; the % refers to the signal ratio). Particulars: ER-beta-UAS-bla HEK293T, beta-lactamase FRET ratio, 16 h; series mostly up to 92.4 µM. The procedure, abridged: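 ER-beta-UAS-bla HEK293T (GripTite) cells in 2% charcoal-stripped FBS medium were preincubated 6 hr at 37C, dosed with compound, then stimulated with 1 nM E2 (final) for 16 hr; beta-lactamase reporter read by B/G FRET fluorescence after 2 hr substrate loading.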
Chain of Estrogen receptor beta (Homo sapiens) (Q92731 whole entry, looked up): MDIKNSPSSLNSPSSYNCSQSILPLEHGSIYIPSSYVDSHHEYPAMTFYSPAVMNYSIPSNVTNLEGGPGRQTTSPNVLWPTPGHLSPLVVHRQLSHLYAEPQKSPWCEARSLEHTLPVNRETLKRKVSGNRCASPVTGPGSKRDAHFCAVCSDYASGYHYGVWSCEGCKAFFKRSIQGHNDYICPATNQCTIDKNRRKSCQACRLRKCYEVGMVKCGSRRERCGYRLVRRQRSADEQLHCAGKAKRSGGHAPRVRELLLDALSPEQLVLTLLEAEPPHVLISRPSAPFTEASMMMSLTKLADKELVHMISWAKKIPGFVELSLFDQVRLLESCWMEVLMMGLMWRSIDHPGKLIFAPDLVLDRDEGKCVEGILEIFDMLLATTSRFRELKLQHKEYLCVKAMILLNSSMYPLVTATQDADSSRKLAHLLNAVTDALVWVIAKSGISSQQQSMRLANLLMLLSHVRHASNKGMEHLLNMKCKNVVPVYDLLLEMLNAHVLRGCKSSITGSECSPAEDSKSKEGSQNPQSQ

Assay [10] can be described thus: qHTS assay to identify small molecule agonists of the androgen receptor (AR) signaling pathway in the presence of an antagonist - cell viability counter screen (AID 1259379).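 Note: MDA-kb2 human breast cancer cells carrying an MMTV luciferase reporter; nearly all actives have a fitted effect of over 25% in size.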 Particulars: MDA-kb2 viability, CellTiter-Fluor, 16 h; series mostly up to 92.4 µM. The procedure, abridged: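 Nilutamide-containing (3.0uM final) MDA-kb2 cultures, 3,000 cells/well, were treated with compounds across 15 concentrations. After 16 hr at 37C with no CO2, cell viability was determined by CellTiter-Fluor fluorescence in the luciferase assay wells.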

Assay [11] is described as follows: qHTS assay to identify small molecule antagonists of the estrogen receptor beta (ER-beta) signaling pathway - cell viability counter screen (AID 1259382). Note: nearly all actives have a fitted effect of over 55% in size. Particulars: ER-beta-UAS-bla HEK293T viability, CellTiter-Glo luminescence, 16 h; series mostly up to 92.4 µM. The method in brief: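 Viability is scored by CellTiter-Glo luminescence (30 min, room temperature) in ER-beta-UAS-bla HEK293T wells already read for reporter fluorescence. Compound exposure lasts 16 hr at 37C alongside 1nM 17-beta-estradiol in charcoal-stripped serum medium.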

The target of assay [12] is Thyrotropin receptor (Homo sapiens) (UniProt P16473). Kind of assay: qHTS assay to identify small molecule antagonists of the thyroid stimulating hormone receptor (TSHR) signaling pathway (AID 1259385; calls by dose curve; note: nearly all actives have a fitted effect of over 20% in size). Particulars: TSHR-HEK293 cAMP HTRF, TSH-stimulated antagonist mode; series mostly up to 92.4 µM. The method in brief: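 TSHR-HEK293 cells were plated and held 18 h at 37C/5% CO2, then given compound plus Ro20-1724 and stimulated with TSH at 1.5 ng/mL final. After 30 min at room temperature, cAMP was detected with cAMP-d2/anti-cAMP-cryptate (1 h) by fluorescence.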
Chain of Thyrotropin receptor (Homo sapiens) (P16473 whole entry, looked up): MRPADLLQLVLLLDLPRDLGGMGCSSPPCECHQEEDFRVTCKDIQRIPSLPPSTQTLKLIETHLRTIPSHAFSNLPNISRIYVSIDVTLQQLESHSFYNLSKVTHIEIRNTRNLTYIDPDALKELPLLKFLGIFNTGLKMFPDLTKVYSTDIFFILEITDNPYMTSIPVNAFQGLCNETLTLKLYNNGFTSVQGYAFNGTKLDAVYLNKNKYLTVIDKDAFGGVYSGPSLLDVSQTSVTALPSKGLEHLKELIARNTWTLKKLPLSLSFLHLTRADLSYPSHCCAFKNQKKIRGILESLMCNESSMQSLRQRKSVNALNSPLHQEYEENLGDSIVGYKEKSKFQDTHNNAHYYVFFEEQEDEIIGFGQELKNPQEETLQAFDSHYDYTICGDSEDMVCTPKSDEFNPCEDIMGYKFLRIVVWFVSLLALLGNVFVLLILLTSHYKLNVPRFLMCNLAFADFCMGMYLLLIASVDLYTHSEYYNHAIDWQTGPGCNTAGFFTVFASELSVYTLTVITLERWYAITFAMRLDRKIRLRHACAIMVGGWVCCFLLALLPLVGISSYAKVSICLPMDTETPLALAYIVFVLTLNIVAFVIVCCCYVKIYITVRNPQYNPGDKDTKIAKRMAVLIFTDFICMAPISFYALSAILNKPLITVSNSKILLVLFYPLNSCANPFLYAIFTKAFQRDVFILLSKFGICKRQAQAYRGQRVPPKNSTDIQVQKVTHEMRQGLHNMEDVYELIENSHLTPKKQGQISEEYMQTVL

Assay [13] can be described thus: qHTS assay to identify small molecule agonists of the estrogen receptor alpha (ER-alpha) signaling pathway in the presence of an antagonist - cell viability counter screen (AID 1259386).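 Note: cells exposed to compounds for 22 h at 37 °C before the viability read; nearly all actives have a fitted effect of over 30% in size.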 Particulars: VM7Luc4E2 viability, CellTiter-Fluor fluorescence, 22 h; series mostly up to 92.4 µM. The procedure, abridged:
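In this counter screen, compound effects on VM7Luc4E2 viability were tested in the presence of the antagonist ICI-182,780 at 10.0nM final. Compounds were dosed at 15 concentrations, exposure lasted 22hr, and the CellTiter-Fluor signal was read.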

The target in assay [14] is Estrogen receptor beta (Homo sapiens) (UniProt Q92731). Description: qHTS assay to identify small molecule agonists of the estrogen receptor beta (ER-beta) signaling pathway (AID 1259377; active = well fitted activation curve with a large enough effect in the signal ratio in the repeat runs, not every such curve was filed as active; the % refers to the signal ratio). Particulars: ER-beta-UAS-bla HEK293T, beta-lactamase FRET ratio, 16 h; series mostly up to 92.4 µM. The procedure, abridged:
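Screening used GripTite ER-beta-UAS-bla cells held in 2% charcoal-stripped FBS medium. After overnight (16 hr) compound incubation at 37C, beta-lactamase activity was detected with a FRET substrate by fluorescence.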

Assay [15] is described as follows: qHTS assay to identify small molecule agonists of the estrogen receptor beta (ER-beta) signaling pathway - cell viability counter screen (AID 1259380). Note: nearly all actives have a fitted effect of over 30% in size. Particulars: ER-beta-bla HEK293T viability, CellTiter-Glo luminescence, 16 h; series mostly up to 92.4 µM. The method in brief:
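Steps: plate ER-beta-UAS-bla HEK293T cells, rest 6 hr; add compounds in DMSO; incubate 16 hr at 37C, 5% CO2; add FRET substrate 2 hr; add CellTiter-Glo, wait 30 min at room temperature; read luminescence.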

Assay [16] has as its target Estrogen receptor (Homo sapiens) (UniProt P03372). Kind of assay: qHTS assay to identify small molecule agonists of the estrogen receptor alpha (ER-alpha) signaling pathway in the presence of an antagonist (AID 1259383; calls by dose curve; note: top concentration of the series differs between compounds; nearly all actives have a fitted effect of over 15% in size). Particulars: VM7Luc4E2 cells, ERE-luciferase, +ICI-182,780, 22 h; series mostly up to 92.4 µM. The method in brief:
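Readout was ERE-driven luciferase luminescence in VM7Luc4E2 cells, which express full-length ER-alpha endogenously. Compounds were tested at 15 concentrations for 22hr alongside 10.0nM ICI-182,780 (final concentration).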

Assay [17] is described as follows: qHTS assay to identify small molecule agonists or antagonists of the thyroid stimulating hormone receptor (TSHR) signaling pathway - wild type cell line counter screen (AID 1259384; calls by dose curve). Particulars: HEK293 wild type, cAMP HTRF counter-screen; series mostly up to 92.4 µM. The procedure, abridged: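 Wild-type HEK293 cells were plated 18 h at 37 C/5% CO2, pin-dosed with compound plus Ro20-1724 medium, held 30 min at room temperature, then given cAMP-d2 and anti-cAMP-cryptate; fluorescence was read after 1 h. Fifteen concentrations, triplicate.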

Chain of Estrogen receptor (Homo sapiens) (P03372 whole entry, looked up): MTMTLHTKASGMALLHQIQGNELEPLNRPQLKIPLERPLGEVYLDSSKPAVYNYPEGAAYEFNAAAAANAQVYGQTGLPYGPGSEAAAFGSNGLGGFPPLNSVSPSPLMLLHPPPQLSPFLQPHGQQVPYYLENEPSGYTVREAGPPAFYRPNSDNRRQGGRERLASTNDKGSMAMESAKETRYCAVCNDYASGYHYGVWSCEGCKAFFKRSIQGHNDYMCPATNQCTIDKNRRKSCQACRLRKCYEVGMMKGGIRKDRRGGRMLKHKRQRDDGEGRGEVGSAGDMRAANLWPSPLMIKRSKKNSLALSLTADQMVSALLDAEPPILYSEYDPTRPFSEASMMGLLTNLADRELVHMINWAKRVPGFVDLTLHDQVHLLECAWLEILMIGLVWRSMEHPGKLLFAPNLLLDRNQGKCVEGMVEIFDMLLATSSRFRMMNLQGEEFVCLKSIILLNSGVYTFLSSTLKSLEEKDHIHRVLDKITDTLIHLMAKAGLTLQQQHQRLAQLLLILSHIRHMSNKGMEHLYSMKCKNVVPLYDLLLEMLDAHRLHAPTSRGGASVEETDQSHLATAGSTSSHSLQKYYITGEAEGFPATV

`CCOP(=O)(N=C1SCCS1)OCC`: the result in assay [1], in assay [4] and in [7] was inactive. Further, the Potency result in assay [2], in assay [3], in assay [5], in assay [6], in assay [8] and in assay [9] was “inactive” in each case. The Potency result in [10], in assay [11], in assay [12] and in assay [13] was “inactive” each time.

With `ClC(Br)Br`, the result in assay [1], in [4], in assay [7] and in assay [14] was inactive. The Potency entry in assay [2], in assay [3], in assay [5], in assay [6], in assay [8] and in assay [9] was “inactive” each time. Also, the Potency result in assay [10], in assay [15], in [11], in assay [16], in assay [12] and in assay [13] was “inactive” each time.

On to `COc1cc(OC)nc(NC(=O)NS(=O)(=O)c2ncccc2OCC(F)(F)F)n1`, for which the result in assay [1], in assay [4] and in assay [7] was inactive. For the same compound, the Potency entry in assay [2], in [3], in [5], in assay [6], in assay [8] and in assay [9] was “inactive” each time. The Potency entry in assay [10], in assay [11], in assay [16], in assay [12] and in [13] was “inactive” throughout.

For `ClC(Cl)C(Cl)Cl`, the result in [1], in assay [4], in [7] and in assay [14] was inactive. The Potency entry in [2], in [3], in [5], in assay [6], in assay [8] and in [9] was “inactive” throughout. Moreover, the Potency entry in assay [10], in assay [15], in assay [11], in assay [16] and in [13] was “inactive” each time.

For `NC(=S)C(N)=S`, the outcome in [1], in [4] and in [7] was inactive. In addition, the Potency result in [2], in [3], in assay [5], in assay [6], in [8] and in assay [9] was “inactive” in each case. Further, the Potency entry in [10], in [15], in assay [11], in assay [16] and in assay [13] was “inactive” each time.

As to `BrCCCCCCBr`, the result in [1], in [4], in [7] and in assay [14] was inactive. In addition, the Potency result in [2], in assay [3], in assay [5], in assay [6], in [9] and in assay [10] was “inactive” in each case. For the same compound, the Potency entry in assay [11], in assay [16], in [17], in assay [12] and in assay [13] was “inactive” throughout. Further, in assay [8], the Potency is 24.3 µM (active).

In the case of `O=C1CN2CCOC2(c2ccccc2Cl)c2cc(Cl)ccc2N1` (configuration not stated), the outcome in [1], in assay [4] and in [7] was inactive. In addition, the Potency result in assay [2], in [3], in assay [5], in assay [6], in assay [8] and in assay [10] was “inactive” each time. In addition, the Potency result in assay [15], in assay [11], in [16], in [12] and in assay [13] was “inactive” in each case.
